Laboratory results: PubChem BioAssay AID1159580 (chemical genetic matrix, 2015)
Screen size: about 5,500 compounds; about 2,000 (36%) were called active. About 18% were inconclusive and are not listed. Rule as the data show it: active = normalized growth mostly below about 0.91 (no sharp cut-off); inconclusive = no clear call, values can overlap the other calls; inactive = mostly above about 0.92. The list shows a part of the results.

Test: chemical genetic growth profiling, strain panel (AID 1159580);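 also: tested at 20 µM; growth read once vehicle control cultures reached saturation at 30 °C; 1 = growth at the plate median or of vehicle wells; lower values mean less growth of the strain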
Conditions: growth OD
[1] = S. cerevisiae deletion strains, locus YAL013W, strain DEP1, stronger effect = lower value
[2] = S. cerevisiae deletion strains, locus YBR229C, strain ROT2, stronger effect = lower value
[3] = S. cerevisiae deletion strains, locus YDL101C, strain DUN1, stronger effect = lower value
[4] = S. cerevisiae deletion strains, locus YDL134C, strain PPH21, stronger effect = lower value
[5] = S. cerevisiae deletion strains, locus YDR150W, strain NUM1, stronger effect = lower value
[6] = S. cerevisiae deletion strains, locus YEL061C, strain CIN8, stronger effect = lower value
[7] = S. cerevisiae deletion strains, locus YHR030C, strain SLT2, stronger effect = lower value
[8] = S. cerevisiae deletion strains, locus YJR043C, strain POL32, stronger effect = lower value
[9] = S. cerevisiae deletion strains, locus YKL190W, strain CNB1, stronger effect = lower value
[10] = S. cerevisiae deletion strains, locus YLR039C, strain RIC1, stronger effect = lower value
[11] = S. cerevisiae deletion strains, locus YLR262C, strain YPT6, stronger effect = lower value
[12] = S. cerevisiae deletion strains, locus YMR263W, strain SAP30, stronger effect = lower value
[13] = S. cerevisiae deletion strains, locus YMR307W, strain GAS1, stronger effect = lower value
[14] = S. cerevisiae deletion strains, locus YPL241C, strain CIN2, stronger effect = lower value

Measured: normalized growth

O=C(O)COCC(=O)N1CCc2c([nH]c3ccccc23)C1C(F)(F)F (stereo unspecified)
active: S. cerevisiae deletion strains, locus YLR085C, strain ARP6, stronger effect = lower value 1.33 [resistant]
inactive: [1] 1.01 | [2] 0.998 | [3] 1.02 | [4] 1.01 | [5] 0.949 | [6] 1.01 | S. cerevisiae deletion strains, locus YGR078C, strain PAC10, stronger effect = lower value 1.03 | [7] 1.06 | S. cerevisiae deletion strains, locus YHR087W, strain rtc3, stronger effect = lower value 1.01 | [8] 1.02 | S. cerevisiae deletion strains, locus YJR075W, strain HOC1, stronger effect = lower value 1.06 | [9] 1.03 | [10] 1.03 | S. cerevisiae deletion strains, locus YLR058C, strain SHM2 (second series), stronger effect = lower value 1.02 | [11] 0.998 | S. cerevisiae deletion strains, locus YML094W, strain GIM5, stronger effect = lower value 1.04 | S. cerevisiae deletion strains, locus YMR219W, strain ESC1, stronger effect = lower value 1 | [12] 0.954 | [13] 1.24 | S. cerevisiae deletion strains, locus YNL153C, strain GIM3, stronger effect = lower value 1.01 | S. cerevisiae deletion strains, locus YNL298W, strain CLA4 (second series), stronger effect = lower value 1.05 | S. cerevisiae deletion strains, locus YNL322C, strain KRE1, stronger effect = lower value 1.02 | S. cerevisiae deletion strains, locus YNR030W, strain Alg12, stronger effect = lower value 1.06 | S. cerevisiae deletion strains, locus YPL055C, strain LGE1, stronger effect = lower value 0.961 | [14] 1.07 | S. cerevisiae deletion strains, locus YPR135W, strain CTF4, stronger effect = lower value 1.05 | S. cerevisiae strains, strain wild type, stronger effect = lower value 1.02

COC(=O)[C@H]1[C@H]2C[C@H]3c4[nH]c5ccccc5c4CCN3C[C@H]2CC[C@@H]1O
inactive: [1] 0.998 | S. cerevisiae deletion strains, locus YBR021W, strain FUR4, stronger effect = lower value 1 | [2] 1.01 | S. cerevisiae deletion strains, locus YCL029C, strain bik1, stronger effect = lower value 1 | S. cerevisiae deletion strains, locus YDL035C, strain GPR1, stronger effect = lower value 1.01 | S. cerevisiae deletion strains, locus YDL074C, strain BRE1, stronger effect = lower value 1.02 | [3] 1.01 | [4] 1.01 | S. cerevisiae deletion strains, locus YDL185W, strain tfp1, stronger effect = lower value 1.01 | S. cerevisiae deletion strains, locus YDL192W, strain arf1, stronger effect = lower value 1 | S. cerevisiae deletion strains, locus YDR101C, strain arx1, stronger effect = lower value 1.01 | [5] 1.01 | S. cerevisiae deletion strains, locus YDR162C, strain NBP2, stronger effect = lower value 1.01 | S. cerevisiae deletion strains, locus YDR318W, strain mcm21, stronger effect = lower value 1 | S. cerevisiae deletion strains, locus YDR388W, stronger effect = lower value 1 | S. cerevisiae deletion strains, locus YDR502C, strain sam2, stronger effect = lower value 1.01 | [6] 1.01 | S. cerevisiae deletion strains, locus YER110C, stronger effect = lower value 1 | S. cerevisiae deletion strains, locus YER155C, strain BEM2, stronger effect = lower value 1.01 | S. cerevisiae deletion strains, locus YER167W, strain BCK2, stronger effect = lower value 1.01 | S. cerevisiae deletion strains, locus YGL078C, strain dbp3, stronger effect = lower value 1.01 | S. cerevisiae deletion strains, locus YGL086W, strain mad1, stronger effect = lower value 1.01 | S. cerevisiae deletion strains, locus YGL248W, strain PDE1, stronger effect = lower value 1.01 | S. cerevisiae deletion strains, locus YGR135W, strain pre9, stronger effect = lower value 0.988 | S. cerevisiae deletion strains, locus YGR229C, strain SMI1, stronger effect = lower value 1.01 | S. cerevisiae deletion strains, locus YGR252W, strain gcn5, stronger effect = lower value 0.977 | [7] 1.01 | S. cerevisiae deletion strains, locus YHR079C, strain IRE1 (second series), stronger effect = lower value 1 | S. cerevisiae deletion strains, locus YHR094C, strain hxt1, stronger effect = lower value 1 | S. cerevisiae deletion strains, locus YHR129C, strain ARP1, stronger effect = lower value 1.01 | S. cerevisiae deletion strains, locus YHR200W, strain rpn10, stronger effect = lower value 1.01 | S. cerevisiae deletion strains, locus YIL066C, strain RNR3, stronger effect = lower value 1.02 | S. cerevisiae deletion strains, locus YIL073C, strain SPO22, stronger effect = lower value 1 | S. cerevisiae deletion strains, locus YIL125W, strain kgd1, stronger effect = lower value 0.999 | S. cerevisiae deletion strains, locus YIR030C, strain dcg1, stronger effect = lower value 0.999 | S. cerevisiae deletion strains, locus YJL095W, strain BCK1, stronger effect = lower value 1.02 | S. cerevisiae deletion strains, locus YJL134W, strain LCB3, stronger effect = lower value 1.01 | S. cerevisiae deletion strains, locus YJL168C, strain set2, stronger effect = lower value 0.998 | S. cerevisiae deletion strains, locus YJL187C, strain SWE1 (second series), stronger effect = lower value 1.03 | [8] 1.02 | S. cerevisiae deletion strains, locus YKL009W, strain mrt4, stronger effect = lower value 1 | S. cerevisiae deletion strains, locus YKL068W, stronger effect = lower value 0.993 | S. cerevisiae deletion strains, locus YKL085W, strain MDH1 (second series), stronger effect = lower value 1.01 | S. cerevisiae deletion strains, locus YKL085W, strain MDH1, stronger effect = lower value 1.01 | [9] 1.01 | S. cerevisiae deletion strains, locus YKR001C, strain vps1, stronger effect = lower value 1.02 | [10] 1.08 | S. cerevisiae deletion strains, locus YLR058C, strain SHM2, stronger effect = lower value 1.02 | S. cerevisiae deletion strains, locus YLR102C, strain apc9, stronger effect = lower value 1 | [11] 1.08 | S. cerevisiae deletion strains, locus YLR268W, strain sec22, stronger effect = lower value 1 | S. cerevisiae deletion strains, locus YLR330W, strain CHS5, stronger effect = lower value 1.01 | S. cerevisiae deletion strains, locus YLR342W, strain FKS1 (second series), stronger effect = lower value 0.984 | S. cerevisiae deletion strains, locus YLR371W, strain rom2, stronger effect = lower value 0.999 | S. cerevisiae deletion strains, locus YLR418C, strain cdc73, stronger effect = lower value 0.985 | S. cerevisiae deletion strains, locus YML016C, strain PPZ1, stronger effect = lower value 1.01 | S. cerevisiae deletion strains, locus YML032C, strain rad52, stronger effect = lower value 0.998 | S. cerevisiae deletion strains, locus YML124C, strain tub3, stronger effect = lower value 0.993 | S. cerevisiae deletion strains, locus YMR078C, strain ctf18, stronger effect = lower value 1.01 | S. cerevisiae deletion strains, locus YMR223W, strain ubp8, stronger effect = lower value 0.992 | [12] 1.01 | [13] 0.95 | S. cerevisiae deletion strains, locus YNL067W, strain RPL9B, stronger effect = lower value 1.02 | S. cerevisiae deletion strains, locus YNL233W, strain BNI4, stronger effect = lower value 1.02 | S. cerevisiae deletion strains, locus YNL250W, strain rad50, stronger effect = lower value 1.02 | S. cerevisiae deletion strains, locus YNL271C, strain bni1, stronger effect = lower value 1.01 | S. cerevisiae deletion strains, locus YNL298W, strain CLA4, stronger effect = lower value 0.988 | S. cerevisiae deletion strains, locus YNL307C, strain MCK1, stronger effect = lower value 1.01 | S. cerevisiae deletion strains, locus YNR052C, strain pop2, stronger effect = lower value 0.998 | S. cerevisiae deletion strains, locus YOL012C, strain htz1 0.805 | S. cerevisiae deletion strains, locus YOL147C, strain pex11, stronger effect = lower value 1.01 | S. cerevisiae deletion strains, locus YOR061W, strain CKA2, stronger effect = lower value 1.01 | S. cerevisiae deletion strains, locus YOR069W, strain VPS5, stronger effect = lower value 1.01 | S. cerevisiae deletion strains, locus YOR136W, strain idh2, stronger effect = lower value 0.998 | S. cerevisiae deletion strains, locus YOR144C, strain elg1, stronger effect = lower value 1 | S. cerevisiae deletion strains, locus YOR184W, strain ser1, stronger effect = lower value 1.01 | S. cerevisiae deletion strains, locus YOR316C, strain cot1, stronger effect = lower value 1.01 | [14] 1.01 | S. cerevisiae deletion strains, locus YPR119W, strain clb2, stronger effect = lower value 1 | S. cerevisiae deletion strains, locus YPR141C, strain kar3, stronger effect = lower value 0.992 | S. cerevisiae deletion strains, locus YPR163C, strain tif3, stronger effect = lower value 1.01 | S. cerevisiae deletion strains, locus YPR167C, strain met16, stronger effect = lower value 1 | S. cerevisiae deletion strains, strain wtn01, stronger effect = lower value 1.01
